# Laboratory results published in PubChem BioAssay AID2098 (Broad Institute, 2009).
# In all, about 300,000 compounds went through this assay and about 2,300 (0.77%) were called active.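 How the source made its calls: active means more than half of replicate wells show activity change below -50%, luminescence cut by over half; inconclusive means some wells, but at most half, below -50%; inactive means no replicate well below -50%.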 For the sample, actives were picked, then their nearest neighbours and some compounds at random.
# Assay: blocking HSF1-driven luciferase expression – cell-based, NIH3T3, luminescence, primary screen (AID 2098);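 further: luciferase reports HSF-1 transcriptional activity via heat shock element; 0% = median of DMSO wells and -100% = zero luminescence signal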
# Conditions: NIH3T3-HGL HSE-luciferase, MG132-induced, luminescence 8 h; stronger effect = lower value; screened at 7.5 µM (by protocol)
row,Compound,"activity change, negative = inhibition"
1,CCCCn1c(N)c(N(CCC(C)C)C(=O)CC2OC(=O)c3ccccc32)c(=O)[nH]c1=O (stereo not given),3.21% (inactive)
2,COc1cccc(CN(C)CC2CCCN(CCc3ccc(Cl)cc3)C2)c1OC (stereo not given),-81.7% (active)
3,O=C(NC1CCCCC1)c1cc([N+](=O)[O-])ccc1N1CCOCC1,0.205% (inactive)
4,CCCCN1C(N)=NC[C@@H]1CC1CCCCC1,-7.88% (inactive)
5,O=C(NCCc1ccco1)C(=O)NCCC1CCCCN1S(=O)(=O)c1ccccc1 (stereo not given),1.49% (inactive)
6,CN1CCN(C(=O)C2C3C=CC(C3)C2C(=O)O)CC1 (stereo not given),-0.614% (inactive)
7,COc1cc(OC)c(C(=O)NC2CCCCCC2)cc1OC,2.19% (inactive)
8,CC1(C)S[C@@H]2[C@H](NC(=O)COc3ccccc3)C(=O)N2C1C(=O)OCc1ccccc1 (stereo not given in full),5.03% (inactive)
9,COc1ccc(C(=O)OCC(=O)NCCCc2ccccc2)cc1OC,-6.5% (inactive)
10,CN(C(=O)c1cc2c(=O)n3ccccc3nc2s1)C1CCCCC1,23.2% (inactive)
11,Cc1cc(F)ccc1S(=O)(=O)N1CCCOC1CNC(=O)C(=O)NCCC1=CCCCC1 (stereo not given),-4.13% (inactive)
12,Cc1ccc(C)c(OCCC(=O)OCC(=O)c2ccc3c(c2)NC(=O)CO3)c1,1.77% (inactive)
13,CCOC(=O)c1cccc(NC(=O)C2CCN(c3ncnc4c3nc3n4CCCCC3)CC2)c1,-72.4% (active)
14,c1c2c(cc3sc(N4CCCCC4)nc13)OCCO2,-55.1% (active)
15,Cc1ccc(C)c(OCCC(=O)OCC(=O)NC(=O)NCc2ccccc2)c1,-6.76% (inactive)
16,Cc1nn(-c2ccccc2)c(-n2cccc2)c1C(=O)O,-12.1% (inactive)
17,CCc1ccnc(NC(=O)Nc2ccc(OCc3ccccc3)cc2)c1,-11.4% (inactive)
18,NS(=O)(=O)c1ccc(CNC(=O)c2cnccn2)cc1,-54.3% (active)
19,CCOC(=O)c1ccc(NC(=S)N2CCCC2)cc1,19% (inactive)
20,COc1ccccc1NC(=O)C(C)OC(=O)c1ccc(-n2cnnn2)cc1 (stereo not given),-4.36% (inactive)
21,CC(=O)c1sc(N)nc1C,1.87% (inactive)
22,Cc1ccnc(NS(=O)(=O)c2ccc(NC(=O)c3ccc(S(=O)(=O)N(C)C)cc3)cc2)n1,1.75% (inactive)
23,Cc1cc(C(=O)CCl)c(C)n1CC1COc2ccccc2O1 (stereo not given),19.5% (inactive)
24,Cc1ccc2nc(SCC(=O)Nc3cccc4ccccc34)nc(=O)n2c1,4.93% (inactive)

row,Compound,"activity change, negative = inhibition"
1,CCCNC(=O)c1ccc(N2CCC3(CC2)CC(c2cccc(Br)c2)=NO3)c(NC(=O)c2ccco2)c1,-5.02% (inactive)
2,Cc1nc2cc3c(cc2s1)OCO3,3.71% (inactive)
3,COc1ccc(N(CC(=O)NC2CCCCC2)S(=O)(=O)c2c(C)[nH]c(=O)[nH]c2=O)cc1,4.32% (inactive)
4,COc1ccc(C)cc1S(=O)(=O)Nc1cc2c3c(c1)CCC(=O)N3CCC2,-68.5% (active)
5,O=C(COC(=O)c1ccccn1)NNC(=O)c1ccc([N+](=O)[O-])cc1,-1.26% (inactive)
6,CCCNC(=O)CCn1cc(-c2ccc(OC)cc2)nc1CCN,-7.76% (inactive)
7,Cc1ccc2nc(SCC(=O)N3CC(C)OC(C)C3)nc(=O)n2c1 (stereo not given),3.03% (inactive)
8,COc1ccc(NC(=O)CN(C)C(=O)Cc2coc3cc(C)c(C)cc23)cc1,7.31% (inactive)
9,CCC1(c2ccccc2)NC(=O)N(CC(=O)c2ccc3c(c2)OCO3)C1=O (stereo not given),1.78% (inactive)
10,O=C(CCCO)N/N=C/c1cc(Br)ccc1O,-13.7% (inactive)
11,CCOc1ccccc1NC(=O)c1cccnc1,-2.44% (inactive)
12,CCCC(=O)N1c2ccccc2NC2=C(C(=O)CCC2)C1c1ccc(F)cc1 (stereo not given),-0.85% (inactive)
13,O=C1CC2(CCCC2)Oc2ccc(Cl)cc21,-9.81% (inactive)
14,Cc1cc(C)c(SCCc2ccncc2)c(C)c1,-16.4% (inactive)
15,Cc1ccc(S(=O)(=O)N(NC2=NS(=O)(=O)c3ccccc32)C(=O)c2ccccc2)cc1,-2.65% (inactive)
16,O=C(NNC(=O)c1ccc(-c2ccccc2)cc1)Nc1ccccc1,-2.47% (inactive)
17,Cc1ccc(S(=O)(=O)N(Cc2cccc([N+](=O)[O-])c2)C(=O)N2CCN(C)CC2)cc1,-0.764% (inactive)
18,CC1(c2nnc(Cc3ccccc3)o2)CC(c2ccccc2F)=NO1 (stereo not given),-1.4% (inactive)
19,c1ccc(C[C@H]2CNCCN2CCC23CC4CC(CC(C4)C2)C3)cc1,0.124% (inactive)
20,O=S(=O)(Nc1ccc(O)c2ccccc12)c1ccc(OC(F)(F)F)cc1,-59.7% (active)
21,COc1ccccc1C(=O)NC(=S)Nc1ccccc1N1CCCCC1,-53.8% (active)
22,C=CCNC(=O)C1CC2c3ccccc3C1c1ccccc12 (stereo not given),-1.08% (inactive)
23,CCCc1c(C(=O)Nc2ccc(F)cc2)cnn1-c1ccccc1,6.52% (inactive)
24,O=C(CCC1CCCCC1)Nc1cc(C(F)(F)F)ccc1N1CCOCC1,3.1% (inactive)

row,Compound,"activity change, negative = inhibition"
1,O=C(c1ccc(F)c(S(=O)(=O)N2CCOCC2)c1)N(CCc1ccccc1)Cc1ccccc1,5.02% (inactive)
2,O=C(COC(=O)c1ccc(S(=O)(=O)Nc2ccccc2)cc1)NCC1CCCO1 (stereo not given),-11.9% (inactive)
3,CSc1ccc(S(=O)(=O)NCC(=O)OCC(=O)NC2(C#N)CCCCC2)cc1[N+](=O)[O-],4.69% (inactive)
4,CCOC(=O)c1ccc(NC(=O)c2cccnc2)cc1,-6.35% (inactive)
5,CC(C)Cn1c(N2CCN(C(=O)/C=C/c3ccccc3)CC2)nc2ccccc21,-65.4% (active)
6,CCCCn1c(N)c(N(CCOC)C(=O)c2sc3ccccc3c2Cl)c(=O)[nH]c1=O,-1.16% (inactive)
7,Cc1ccc(-n2c(C)cc(C(=O)CN3C(=O)C(=O)N(C4CCCC4)C3=O)c2C)cc1,-6.89% (inactive)
8,CCN(Cc1ccccc1)C(=O)Cc1ccc(OC)c(S(=O)(=O)N2CCOCC2)c1,-13.3% (inactive)
9,COc1cccc(CNC(=O)C(=O)NCCC2CCCCN2S(=O)(=O)c2ccc(C)cc2)c1 (stereo not given),-3.75% (inactive)
10,C=CCNc1ncnc2ccc(Br)cc12,-13.4% (inactive)
11,Cc1ccc(NC(=O)/C(=C/c2ccc([N+](=O)[O-])cc2)NC(=O)c2ccccc2)cc1,-1.77% (inactive)
12,COc1ccccc1Cc1nc(-c2ccc(C)cc2)no1,12% (inactive)
13,COC(=O)C1=CN(c2ccc(F)c(F)c2)C=C(C(=O)OC)C1c1ccc([N+](=O)[O-])cc1,-77.3% (active)
14,O=C(Nc1cccnc1)c1noc2c1CCCCC2,-52.6% (active)
15,O=C(c1ccc(Cl)cc1)c1ccc(OCC(O)CN2CCCCC2)cc1 (stereo not given),-7.88% (inactive)
16,C#CCNC(=O)[C@H](Cc1ccc(C(=O)c2ccccc2)cc1)NC(=O)OC(C)(C)C,5.42% (inactive)
17,CC1COc2ccccc2N1C(=O)c1cccnc1Cl (stereo not given),-2.12% (inactive)
18,CC12CCC(=O)N1C(C(=O)NCCN1C(=O)S/C(=C\c3ccccc3F)C1=O)CS2 (stereo not given),-0.188% (inactive)
19,CCOC(=O)c1cccnc1NC(=O)c1ccncc1,-52.6% (active)
20,CCc1ccccc1NC(=O)CSc1nnc(-c2ccncc2)o1,-75.8% (active)
21,Brc1ccc2nc(N3CCCC3)sc2c1,22% (inactive)
22,CCN1CCN(C(=O)/C=C\C(=O)O)CC1,-4.12% (inactive)
23,COc1ccc2[nH]c(=O)c(CN(Cc3cccnc3)S(=O)(=O)c3ccccc3F)cc2c1,-52.3% (active)
24,CCN1C(=O)[C@H]2[C@@H](c3ccc(SC4CCCCC4)c(OC)c3)N[C@@](Cc3ccccc3)(C(=O)OC)[C@H]2C1=O,6.65% (inactive)

row,Compound,"activity change, negative = inhibition"
1,C=C1CCN([C@@H](Cc2ccccc2)C(=O)N2CCOCC2)S(=O)(=O)c2ccccc21,-0.215% (inactive)
2,Cc1cc2ccccc2n1CCC(=O)O,-0.843% (inactive)
3,Cc1ccc(Cl)c(OCC(=O)N(C)CC(=O)Nc2ccc(N3CCOCC3)cc2)c1,4.7% (inactive)
4,C=CCn1c(C)cc(C2=NNC(=NCC)SC2)c1C,-77.6% (active)
5,Cc1ccc(OCCNC(=O)CN2C(=O)NC3(CCCC3)C2=O)cc1,-2.16% (inactive)
6,C=CCOc1ccc(/C=C/C(=O)OC(C)C(=O)Nc2ccc(NC(C)=O)cc2)cc1 (stereo not given),12.2% (inactive)
7,Cc1nc2ccccc2c(=O)n1NC(=O)c1ccc(Cl)c([N+](=O)[O-])c1,1.5% (inactive)
8,CCN(CCCNC(=O)CCn1c(=O)[nH]c2ccsc2c1=O)c1ccccc1,-61.9% (active)
9,O=C(NCCCn1ccnc1)C(=O)NCC1OCCN1S(=O)(=O)c1cc(F)ccc1F (stereo not given),-87.4% (active)
10,CCC(=O)N1CCc2cc(Br)c(S(=O)(=O)NCCN3CCCCC3CC)cc21 (stereo not given),-1.08% (inactive)
11,O=C(CCCN=C1NS(=O)(=O)c2ccccc21)OCC(=O)c1ccc(F)c(F)c1,-2.57% (inactive)
12,CCOc1ccc(C(=O)Nc2cc(Cl)ccc2-n2cncn2)cc1OC,-3.95% (inactive)
13,CC1CCN(c2c(NCc3ccc(C(=O)NCc4ccccc4)cc3)c(=O)c2=O)CC1,-69.2% (active)
14,O=C(NCC(=O)N1CCCC(C(F)(F)F)C1)c1ccccc1F (stereo not given),-2.16% (inactive)
15,CC1CCN(CC(=O)Nc2nccs2)CC1,-53.5% (active)
16,O=C(CSc1nn(-c2ccc(F)cc2)c(=S)s1)NC1CCS(=O)(=O)C1 (stereo not given),2.24% (inactive)
17,COc1ccccc1CNS(=O)(=O)c1cc2c3c(c1)CCC(=O)N3CCC2,-0.185% (inactive)
18,O=C(Nc1ncccc1O)c1ccc(C(=O)c2ccccc2)cc1,-2.64% (inactive)
19,COc1ccc(Nc2ncnc3sc(-c4ccccc4)cc23)c(OC)c1,-2.06% (inactive)
20,O=C(NNS(=O)(=O)c1ccc(F)cc1)c1cnccn1,4.99% (inactive)
21,C[C@@H]1O[C@@H](OC[C@H]2O[C@@H](Oc3c(-c4ccc(O)cc4)oc4cc(O)cc(O)c4c3=O)[C@H](O)[C@@H](O)[C@@H]2O)[C@H](O)[C@H](O)[C@H]1O,2.53% (inactive)
22,COC(=O)c1ccc(NS(=O)(=O)c2cc3c4c(c2)C(C)C(=O)N4CCC3)cc1 (stereo not given),-0.43% (inactive)
23,N#CC1=C(N)Oc2n[nH]c(CSc3ccccc3)c2C12C(=O)Nc1ccccc12 (stereo not given),-57.8% (active)
